Some of the results follow. How many sequences the whole screen found active is unknown.

Results on 45 sequences are retold here after the supplement of paper PMC3545927.

For the assay, the target named is furin, P09958. The assay is described as follows: furin cleavage Z-score vs untreated control; higher = more cleavage, active = 3.5 or more, inactive = 1 or less, 8 variable residues between constant flanks. As to the method: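 Multiplexed peptide-cDNA fusion cleavage assay. 8-mer variable peptides flanked by constant Cys-Ala (N-term) and Ala-Gly-Asn-Ala-Ser-Ala-Ser-Ala (C-term) and conjugated to a cDNA oligonucleotide were bead-immobilised via the N-terminus. They were treated with purified furin at a 1:10 enzyme:substrate ratio in 50 mM HEPES pH 7.5, 1 mM CaCl2, 100 mM NaCl for 7.5, 15 or 30 min. Released cDNA was counted by next-generation sequencing, and log counts versus no-furin controls were lowess-adjusted and converted to robust Z-scores.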
furin, P09958, sequence (P09958 whole entry, the tested form may be a part): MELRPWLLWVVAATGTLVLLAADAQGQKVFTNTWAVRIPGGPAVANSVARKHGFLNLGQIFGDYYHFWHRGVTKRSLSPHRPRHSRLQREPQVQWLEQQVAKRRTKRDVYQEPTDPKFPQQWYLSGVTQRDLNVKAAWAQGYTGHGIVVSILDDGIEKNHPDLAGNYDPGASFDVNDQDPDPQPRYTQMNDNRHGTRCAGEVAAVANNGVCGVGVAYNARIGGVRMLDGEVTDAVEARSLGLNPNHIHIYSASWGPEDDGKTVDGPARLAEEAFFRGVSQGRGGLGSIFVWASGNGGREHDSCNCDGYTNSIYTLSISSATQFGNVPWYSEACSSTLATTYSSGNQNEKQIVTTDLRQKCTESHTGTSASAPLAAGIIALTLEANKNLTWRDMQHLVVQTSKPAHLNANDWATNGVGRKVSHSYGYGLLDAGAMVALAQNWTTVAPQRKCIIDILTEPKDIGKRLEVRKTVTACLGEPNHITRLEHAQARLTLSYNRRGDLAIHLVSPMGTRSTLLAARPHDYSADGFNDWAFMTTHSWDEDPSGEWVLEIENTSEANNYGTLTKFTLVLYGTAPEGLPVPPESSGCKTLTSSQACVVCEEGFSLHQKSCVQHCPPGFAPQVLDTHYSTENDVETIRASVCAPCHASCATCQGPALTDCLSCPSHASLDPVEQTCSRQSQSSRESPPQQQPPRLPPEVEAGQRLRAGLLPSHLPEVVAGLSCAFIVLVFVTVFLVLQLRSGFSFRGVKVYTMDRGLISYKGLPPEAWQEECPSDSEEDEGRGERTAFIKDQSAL

B1: HC965 (peptide)
chain: CAKCLIRLKPAGNASASA
Consider B1, for which the “furin cleavage Z-score” value is, setting by setting: (7.5 min) -0.996 (inactive); (15 min) 0.139 (inactive); (30 min) 0.507 (inactive).

B2: HC2278 (peptide)
chain: CATLEVVTSTAGNASASA
As for B2, the “furin cleavage Z-score” value is, setting by setting: (7.5 min) 2.04; (15 min) -0.134 (inactive); (30 min) -0.107 (inactive).

B3: HC776 (peptide)
chain: CAPTGSGKSTAGNASASA
In the case of B3, the “furin cleavage Z-score” value reads like this: (7.5 min) -0.612 (inactive); (15 min) -0.784 (inactive); (30 min) 0.917 (inactive).

B4: HC1339 (peptide)
chain: CATSGITGDNAGNASASA
As to B4, the “furin cleavage Z-score” value runs as follows: (7.5 min) 0.521 (inactive); (15 min) -1.94 (inactive); (30 min) -2.62 (inactive).

B5: FS-1553 (peptide)
chain: CAPSERTRRTAGNASASA
For B5, the “furin cleavage Z-score” value (7.5 min) was 6.49 (active), the “furin cleavage Z-score” value (15 min) is 7.9 (active) and the “furin cleavage Z-score” value (30 min) was 7.83 (active).

B6: FS-724 (peptide)
chain: CASSPRCKRTAGNASASA
In the case of B6, the “furin cleavage Z-score” value reads like this: (7.5 min) 6.48 (active); (15 min) 5.33 (active); (30 min) 4.2 (active).

B7: FS-76 (peptide)
chain: CAPTRRTKRTAGNASASA
B7: the “furin cleavage Z-score” value reads like this: (7.5 min) 10.6 (active); (15 min) 10.9 (active); (30 min) 7.13 (active).

B8: FS-196 (peptide)
chain: CASSFRFPRTAGNASASA
Take B8: the “furin cleavage Z-score” value by setting is: (7.5 min) 0.00727 (inactive); (15 min) 0.495 (inactive); (30 min) 1.37.

B9: HC416 (peptide)
chain: CAPSPVVVGTAGNASASA
In the case of B9, the “furin cleavage Z-score” value is 0.116 (inactive) (7.5 min), 0.136 (inactive) (15 min) and -0.669 (inactive) (30 min).

B10: FS-1576 (peptide)
chain: CATSPRTKRTAGNASASA
Turning to B10, the “furin cleavage Z-score” value (7.5 min) is 10.8 (active), the “furin cleavage Z-score” value (15 min) is 10.5 (active) and the “furin cleavage Z-score” value (30 min) is 8.67 (active).

B11: HC2310 (peptide)
chain: CAVVPCHRPSAGNASASA
B11: the “furin cleavage Z-score” value by setting is: (7.5 min) 0.864 (inactive); (15 min) 0.937 (inactive); (30 min) 1.82.

B12: HC376 (peptide)
chain: CADSLNTGWLAGNASASA
Consider B12, for which the “furin cleavage Z-score” value was -0.896 (inactive) (7.5 min), 0.0514 (inactive) (15 min) and -1.36 (inactive) (30 min).

B13: HC380 (peptide)
chain: CAAGLFYHHKAGNASASA
On to B13, for which the “furin cleavage Z-score” value was -0.0785 (inactive) (7.5 min), -0.406 (inactive) (15 min) and 0.464 (inactive) (30 min).

B14: HC1892 (peptide)
chain: CATTPCSESWAGNASASA
In the case of B14, the “furin cleavage Z-score” value runs as follows: (7.5 min) -1.68 (inactive); (15 min) -0.885 (inactive); (30 min) 0.194 (inactive).

B15: HC859 (peptide)
chain: CAKKKCDELAAGNASASA
B15: the “furin cleavage Z-score” value is, setting by setting: (7.5 min) 0.206 (inactive); (15 min) -0.587 (inactive); (30 min) -1.61 (inactive).

B16: HC1272 (peptide)
chain: CADAELIEANAGNASASA
On to B16, for which the “furin cleavage Z-score” value is 1.56 (7.5 min), 1.04 (15 min) and 0.698 (inactive) (30 min).

B17: HC731 (peptide)
chain: CAPVRRRGDSAGNASASA
With B17, the “furin cleavage Z-score” value by setting is: (7.5 min) -0.373 (inactive); (15 min) 0.103 (inactive); (30 min) -0.876 (inactive).

B18: FS-1247 (peptide)
chain: CAPVRRWRRVAGNASASA
B18: the “furin cleavage Z-score” value runs as follows: (7.5 min) 9.64 (active); (15 min) 9.32 (active); (30 min) 6.63 (active).

B19: FS-1127 (peptide)
chain: CAGLGRRRRVAGNASASA
Consider B19, for which the “furin cleavage Z-score” value by setting is: (7.5 min) 6.73 (active); (15 min) 8.39 (active); (30 min) 7.41 (active).

B20: FS-1126 (peptide)
chain: CAGLDRLRRVAGNASASA
As for B20, the “furin cleavage Z-score” value runs as follows: (7.5 min) 0.977 (inactive); (15 min) 1.09; (30 min) 1.81.

B21: FS-391 (peptide)
chain: CAYLRRRRRVAGNASASA
For the sequence B21, the “furin cleavage Z-score” value reads like this: (7.5 min) 9.87 (active); (15 min) 10.2 (active); (30 min) 8.18 (active).

B22: FS-1519 (peptide)
chain: CADVSRARRVAGNASASA
On to B22, for which the “furin cleavage Z-score” value is 0.954 (inactive) (7.5 min), 1.02 (15 min) and 1.74 (30 min).

B23: FS-633 (peptide)
chain: CAYINRKKKVAGNASASA
Take B23: the “furin cleavage Z-score” value (7.5 min) is -0.8 (inactive), the “furin cleavage Z-score” value (15 min) was -0.697 (inactive) and the “furin cleavage Z-score” value (30 min) is -0.973 (inactive).

B24: HC1895 (peptide)
chain: CATTPCSHSWAGNASASA
Turning to B24, the “furin cleavage Z-score” value reads like this: (7.5 min) -0.676 (inactive); (15 min) 1.01; (30 min) -1.05 (inactive).

B25: HC314 (peptide)
chain: CASIYPGHITAGNASASA
For the sequence B25, the “furin cleavage Z-score” value by setting is: (7.5 min) -1.99 (inactive); (15 min) -1.12 (inactive); (30 min) 0.0447 (inactive).

B26: HC1246 (peptide)
chain: CALTSMLTDPAGNASASA
For the sequence B26, the “furin cleavage Z-score” value reads like this: (7.5 min) -0.19 (inactive); (15 min) -0.57 (inactive); (30 min) -0.448 (inactive).

B27: HC1835 (peptide)
chain: CAHTPCSGSWAGNASASA
B27: the “furin cleavage Z-score” value runs as follows: (7.5 min) -0.934 (inactive); (15 min) -0.656 (inactive); (30 min) -1.49 (inactive).

B28: HC959 (peptide)
chain: CAAQAPPPSWAGNASASA
Consider B28, for which the “furin cleavage Z-score” value is, setting by setting: (7.5 min) -0.328 (inactive); (15 min) 0.141 (inactive); (30 min) -1.2 (inactive).

B29: FS-642 (peptide)
chain: CAANHVVKRDAGNASASA
B29: the “furin cleavage Z-score” value runs as follows: (7.5 min) 8.87 (active); (15 min) 11.8 (active); (30 min) 8.5 (active).

B30: FS-331 (peptide)
chain: CAGQSWVKRDAGNASASA
In the case of B30, the “furin cleavage Z-score” value was 1.45 (7.5 min), 0.512 (inactive) (15 min) and 1.11 (30 min).

B31: FS-253 (peptide)
chain: CAINKRVKRDAGNASASA
Take B31: the “furin cleavage Z-score” value (7.5 min) was 7.21 (active), the “furin cleavage Z-score” value (15 min) is 5.79 (active) and the “furin cleavage Z-score” value (30 min) is 4.98 (active).

B32: HC1429 (peptide)
chain: CATHINSVWKAGNASASA
Turning to B32, the “furin cleavage Z-score” value (7.5 min) is -0.832 (inactive), the “furin cleavage Z-score” value (15 min) was -2.14 (inactive) and the “furin cleavage Z-score” value (30 min) is -0.179 (inactive).

B33: HC2199 (peptide)
chain: CAEVPTSTWVAGNASASA
In the case of B33, the “furin cleavage Z-score” value runs as follows: (7.5 min) 0.334 (inactive); (15 min) -2.59 (inactive); (30 min) -0.0938 (inactive).

B34: HC1862 (peptide)
chain: CATQPCSGSWAGNASASA
For the sequence B34, the “furin cleavage Z-score” value was 0.195 (inactive) (7.5 min), -1.61 (inactive) (15 min) and 0.946 (inactive) (30 min).

B35: HC2365 (peptide)
chain: CAEVPCHLPSAGNASASA
In the case of B35, the “furin cleavage Z-score” value is, setting by setting: (7.5 min) 0.888 (inactive); (15 min) 0.887 (inactive); (30 min) 2.28.

B36: HC647 (peptide)
chain: CAPVVFSQMEAGNASASA
Consider B36, for which the “furin cleavage Z-score” value is 1.38 (7.5 min), 1.32 (15 min) and 0.561 (inactive) (30 min).

B37: HC273 (peptide)
chain: CAGCVPCVREAGNASASA
As for B37, the “furin cleavage Z-score” value (7.5 min) was 0.467 (inactive), the “furin cleavage Z-score” value (15 min) is 0.158 (inactive) and the “furin cleavage Z-score” value (30 min) was 1.81.

B38: FS-2862 (peptide)
chain: CAGQKRSRSRAGNASASA
Take B38: the “furin cleavage Z-score” value by setting is: (7.5 min) 0.426 (inactive); (15 min) -2.34 (inactive); (30 min) 0.754 (inactive).

B39: FS-368 (peptide)
chain: CAPESRKRREAGNASASA
As to B39, the “furin cleavage Z-score” value reads like this: (7.5 min) 13.9 (active); (15 min) 14.4 (active); (30 min) 11.3 (active).

B40: FS-1207 (peptide)
chain: CAGSKRSRREAGNASASA
Consider B40, for which the “furin cleavage Z-score” value is 11.5 (active) (7.5 min), 11.8 (active) (15 min) and 7.54 (active) (30 min).

B41: HC399 (peptide)
chain: CAGSGPDQRPAGNASASA
Turning to B41, the “furin cleavage Z-score” value was -0.948 (inactive) (7.5 min), 0.971 (inactive) (15 min) and -0.827 (inactive) (30 min).

B42: FS-1128 (peptide)
chain: CAGSMRANRIAGNASASA
For B42, the “furin cleavage Z-score” value (7.5 min) was -0.706 (inactive), the “furin cleavage Z-score” value (15 min) was 0.0659 (inactive) and the “furin cleavage Z-score” value (30 min) is 0.059 (inactive).

B43: FS-3180 (peptide)
chain: CAPVLRGQAGAGNASASA
For the sequence B43, the “furin cleavage Z-score” value is -0.625 (inactive) (7.5 min), 0.202 (inactive) (15 min) and -0.205 (inactive) (30 min).

B44: FS-476 (peptide)
chain: CAPQSRGRREAGNASASA
Regarding B44, the “furin cleavage Z-score” value by setting is: (7.5 min) 13.1 (active); (15 min) 13.2 (active); (30 min) 8.24 (active).

B45: FS-435 (peptide)
chain: CAGSNRKVREAGNASASA
With B45, the “furin cleavage Z-score” value is 10.8 (active) (7.5 min), 11.2 (active) (15 min) and 7.92 (active) (30 min).
